In the GenesisPotency data set:
Screen size: about 290,000 compounds; about 3,000 (1%) were called active. Cut-off read from the data, not from the text of the source: active = inhibition mostly above about 36% (no sharp cut-off); inactive = mostly below about 34%. Shown is part of a subset that was picked to be rich in actives.

Molecular target: T1, Nucleotide-binding oligomerization domain-containing protein 1, Homo sapiens (UniProt Q9Y239)
T1 sequence (whole entry): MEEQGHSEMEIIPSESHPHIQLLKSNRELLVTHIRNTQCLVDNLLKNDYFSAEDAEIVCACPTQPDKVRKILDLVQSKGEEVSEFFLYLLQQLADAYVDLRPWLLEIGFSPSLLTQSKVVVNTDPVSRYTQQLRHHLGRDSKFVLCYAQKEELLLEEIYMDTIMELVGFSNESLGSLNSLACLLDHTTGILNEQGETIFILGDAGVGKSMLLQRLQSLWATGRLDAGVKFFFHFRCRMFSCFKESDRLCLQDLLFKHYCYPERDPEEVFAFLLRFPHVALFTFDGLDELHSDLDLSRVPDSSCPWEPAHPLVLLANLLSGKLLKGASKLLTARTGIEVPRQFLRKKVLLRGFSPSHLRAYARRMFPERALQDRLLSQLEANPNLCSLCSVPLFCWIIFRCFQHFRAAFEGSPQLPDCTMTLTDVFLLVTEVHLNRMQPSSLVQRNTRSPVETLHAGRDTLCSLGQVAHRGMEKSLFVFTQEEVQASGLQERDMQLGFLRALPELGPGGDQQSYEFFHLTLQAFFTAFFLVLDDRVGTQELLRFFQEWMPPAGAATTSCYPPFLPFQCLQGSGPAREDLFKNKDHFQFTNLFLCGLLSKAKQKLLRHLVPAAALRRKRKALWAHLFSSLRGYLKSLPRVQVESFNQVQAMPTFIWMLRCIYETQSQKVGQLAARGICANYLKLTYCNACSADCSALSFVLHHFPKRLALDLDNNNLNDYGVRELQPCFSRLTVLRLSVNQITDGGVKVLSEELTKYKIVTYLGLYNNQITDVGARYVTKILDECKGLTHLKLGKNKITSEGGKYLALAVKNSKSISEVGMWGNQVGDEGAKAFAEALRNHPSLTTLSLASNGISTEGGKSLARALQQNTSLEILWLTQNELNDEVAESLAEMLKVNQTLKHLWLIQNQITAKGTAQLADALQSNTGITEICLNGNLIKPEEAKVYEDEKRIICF
Assay: NOD1 signaling inhibitors, primary screen, cell-based, luminescence, uHTS (AID 1578)

Row | SMILES | outcome
1 | COc1ccc(-c2csc3ncnc(NCCN4CCOCC4)c23)cc1 | active
2 | N#CC(C#N)=C(Nc1ccc(F)cc1)SCc1cccc(F)c1 | active
3 | Cc1ccc(S(=O)(=O)CC#CCOC(=O)c2ccc([N+](=O)[O-])cc2)cc1 | active
4 | Cc1csc2c(N3CCN(C(=S)Nc4ccc(C(F)(F)F)cc4)CC3)ncnc12 | active
5 | CC(C)(C)c1ccc(-n2ncc3c2CCCC3NC(=O)C2(C(N)=O)CC2)cc1 (stereo not drawn) | active
6 | Cc1ccccc1-c1nc(CSc2nc3c(c(=O)[nH]2)CCC3)c(C)o1 | active
7 | CC1Cc2ccccc2N1S(=O)(=O)c1cccc(C(=O)N2CCN(c3ncccn3)CC2)c1 (stereo not drawn) | active
8 | O=C(Oc1c(Cl)cc(Cl)c2cccnc12)c1ccco1 | active
9 | COc1cccc(C(=O)Nc2nc(-c3ccccc3)c(-c3ccccc3)o2)c1 | active
10 | Cc1cc(C)c(C(=O)/C=C/c2cccc3ccccc23)c(=O)[nH]1 | active
11 | Cc1cccc2cc(/C=N/NC(=O)c3ccccc3O)c(Cl)nc12 | active
12 | COc1ccc(Nc2oc(COc3ccccc3OC)nc2C#N)cc1 | active
13 | C=CCSc1nsc(NC(=O)Nc2cccc(C(C)=O)c2)n1 | active
14 | COc1cccc(N2CCN(c3ncnc4c3[nH]c3ccc(F)cc34)CC2C)c1 (stereo not drawn) | active
15 | Oc1c(Cl)cc(Cl)cc1/C=C/c1ccc2cccc(O)c2n1 | active
16 | Cc1ccc(NC(=O)C2CCCN(c3ncnc4c3nc3n4CCCCC3)C2)nc1 (stereo not drawn) | active
17 | CCCCCCCCC[n+]1cccc2c3ccccc3ccc21.[Br-] | active
18 | Clc1ccccc1C1=Nn2c(nnc2-c2ccncc2)SC1 | active
19 | COc1ccc2cc3c(N)nn(C(=O)c4ccc(F)cc4)c3nc2c1 | active
20 | O=C(Nc1ccccc1C(=O)Nc1nnc(C(F)(F)F)s1)c1ccccc1Cl | active
21 | COc1ccc2cc3c(N)nn(C(=O)Cc4ccccc4OC)c3nc2c1 | active
22 | Cc1ccc2nc(NC(=O)CSCC(=O)OCC(=O)c3ccc(Br)cc3)sc2c1 | active

Row | SMILES | outcome
23 | O=C(NC1CCCCC1)N1CCN(c2nc(-c3ccccc3)cs2)CC1 | active
24 | Cc1ccc(-n2nc3c(=O)n(C(C)C(=O)NCCCc4ccccc4)nc(C)c3c2C)cc1 (stereo not drawn) | active
25 | Cc1sc2ncnc(Sc3nnnn3-c3ccccc3)c2c1C | active
26 | Cc1ccc(-c2csc(NC(=O)C3=NN(c4ccccc4)C(=O)CC3)n2)cc1 | active
27 | O=C(Nc1nnc(-c2ccc3c(c2)OCCO3)o1)c1ccc(Cc2ccccc2)cc1 | active
28 | Cc1cc(Br)ccc1NC(=O)c1cnc(N2CCN(c3ccccn3)CC2)c2ccccc12 | active
29 | Cc1cc(C(=O)CSc2nc3ccccc3c(=O)n2C)c(C)n1CC1CCCO1 (stereo not drawn) | active
30 | O=C(NNC(=O)c1ccccc1OCc1ccc(F)cc1)c1ccccc1O | active
31 | O=C(Nc1ccc(S(=O)(=O)N2CCOCC2)cc1)c1ccc(CN2CCc3ccccc3C2)cc1 | active
32 | CCN(c1ccc(OC)cc1)c1ncnc2nc[nH]c12 | active
33 | O=c1[nH]c(=O)n(Cc2ccco2)c2c1C(C(F)(F)F)(C(F)(F)F)N=C(c1ccc(F)cc1)N2 | active
34 | Oc1c(I)cc(I)c2cccnc12 | active
35 | CN(Cc1nccs1)C(=O)c1cc(COc2cccc3cnccc23)on1 | active
36 | CCOC(=O)c1c(-c2ccccc2)oc2cc(Br)c(O)c(C=O)c12 | active
37 | Cn1c2ccccc2c(=O)c2c(=O)n(C3CCCCC3)c(-c3ccco3)nc21 | active
38 | C/C(=N\NC(=O)c1ccc(Cl)cc1)c1ccccn1 | active
39 | Cc1ccc(NC(=O)Nc2nnc(-c3ccncc3)s2)cc1C | active
40 | C/C(=N\NC(=O)Cc1ccc(Cl)cc1)c1ccccn1 | active
41 | Cc1nn(-c2ccccc2)c(Cl)c1C(=O)N1CCN(c2ncnc3c2cnn3-c2ccccc2)CC1 | active
42 | N=C1SCC(=O)N1c1ncc(Cc2cccc(Cl)c2)s1 | active
43 | O=C(NC1CCCCC1)C(c1cccnc1)N(C(=O)CCl)c1cccc(Cl)c1 (stereo not drawn) | active
44 | COc1ccc(CS(=O)/C(Cl)=C(/Cl)C(=O)Nc2ccc(OC)nc2)cc1 (stereo not drawn) | active

Row | SMILES | outcome
45 | COc1cccc(NS(=O)(=O)c2ccc3c(c2)CCN3C(C)=O)c1 | active
46 | COc1ccc2cc3c(N)nn(C(=O)C4CCC(C(C)(C)C)CC4)c3nc2c1 (stereo not drawn) | active
47 | Br.CCCCCCCCCCn1ccc(=N)cc1 | active
48 | COc1ccc(NC(=O)/C(Cl)=C(/Cl)S(=O)(=O)Cc2ccccc2)cn1 | active
49 | O=C(Nc1nnc(-c2ccc3c(c2)CCCC3)o1)c1ccc(Cl)cc1Cl | active
50 | COc1ccc2c(C(=O)CCl)c[nH]c2c1 | active
51 | Cc1cccc(-c2nnc(NC(=O)c3ccc(Cl)cc3)o2)c1 | active
52 | CC(C)(C)OC(=O)NCCc1nnc(S(=O)(=O)Cc2ccc(Cl)cc2Cl)o1 | active
53 | COc1ccc2c(c1)c(C(C)=O)c(C)n2-c1ccc(C(C)=O)cc1 | active
54 | COc1ccc(C)cc1NC(=O)CSc1ccc(-c2ccccn2)nn1 | active
55 | C=CCn1c(Oc2ccc(C(=O)OC)cc2)nc2c1c(=O)n(C)c(=O)n2C | active
56 | COc1cccc(C(=O)Nc2ccc(Oc3cccc(C(F)(F)F)c3)nc2)c1 | active
57 | Cc1ccc(NC(=O)c2ccccc2NS(=O)(=O)c2ccc(Cl)s2)cc1S(=O)(=O)N1CCOCC1 | active
58 | O=C(Nc1nccs1)c1sc2cc(Cl)ccc2c1Cl | active
59 | Fc1ccccc1/C=N/Nc1nc(-c2ccccn2)nc2ccccc12 | active
60 | Cc1c(C(C)NC(=O)c2cc(COc3cccc4cnccc34)on2)cnn1C (stereo not drawn) | active
61 | S=C(NNc1ccnc2cc(Cl)ccc12)Nc1ccccc1Cl | active
62 | CCOC(=O)c1ccc(NC(=O)Cn2ncc(Cl)c(Cl)c2=O)cc1 | active
63 | COc1ccc(NC(=O)/C(Cl)=C(/Cl)S(=O)Cc2ccc(Cl)cc2)cn1 (stereo not drawn) | active
64 | COc1ccc(/C=C2\Sc3ccc(C(=O)N4CCN(Cc5ccccc5)CC4)cc3N(C)C2=O)cc1OC | active
65 | COc1ccc(C(=O)/C=C/C(=O)N(CC(=O)NC2CCCCC2)Cc2ccccc2OC)c(O)c1 | active
66 | COc1cccc(-c2nnc3n2N=C(C(C)(C)C)CS3)c1 | active

Row | SMILES | outcome
67 | COc1cccc(NC(=O)Nc2nc(-c3ccc(OC)c(OC)c3)cs2)c1 | active
68 | Cc1c(C#N)c(NC(=O)CCl)n(Cc2ccccc2)c1C | active
69 | Cc1ccc(N(Cc2cc(=O)[nH]c3ccccc23)C(=O)CCl)cc1 | active
70 | COc1cc(OC)c(OC)cc1/C=C/C(=O)c1ccc(NS(=O)(=O)c2ccc(C)cc2)cc1 | active
71 | O=[N+]([O-])c1ccc(Oc2ccc(F)cc2)c2ccncc12 | active
72 | O=S(=O)(c1ccc2c(c1)OCCO2)N1CCN(c2ncnc3sccc23)CC1 | active
73 | Cc1ccc(NC(=O)c2cnc(N3CCN(c4ccccn4)CC3)c3ccccc23)c(Br)c1 | active
74 | COc1ccc(N(C(=O)CCl)C(C(=O)NC2CCCCC2)c2cccnc2)cc1 (stereo not drawn) | active
75 | Cc1cc(C)cc(OCC(=O)OC/C(O)=C(\C#N)c2nc3ccccc3[nH]2)c1 | active
76 | CC1=C(CO)C(=O)OC([C@@H](C)C2CC[C@H]3C4C[C@H]5O[C@]56[C@@H](O)C=CC(=O)[C@]6(C)C4CC[C@]23C)C1 (stereo partly drawn) | active
77 | CC1=C(C(=O)OCc2ccc3c(c2)OCO3)C(c2ccc(F)cc2)NC(=O)N1 (stereo not drawn) | active
78 | Cc1ccc2oc(Nc3nc(-c4ccccc4)cc(=O)[nH]3)nc2c1 | active
79 | O=C(NCc1cccnc1)/C(=C\c1ccc(-c2ccc(Cl)c(Cl)c2)o1)S(=O)(=O)c1ccccc1 | active
80 | Cc1cccc(/C=N/NC(=O)c2cccc([N+](=O)[O-])c2)n1 | active
81 | COc1ccc2cc3c(N)nn(C(=O)c4ccccc4Cl)c3nc2c1 | active
82 | COc1ccccc1-c1cc(C(F)(F)F)nc(S(=O)(=O)CCCC(=O)N2CCCCC2C)n1 (stereo not drawn) | active
83 | CCCCCc1cc(O)c2c(C)cc(=O)oc2c1 | active
84 | Br.CCCCCCCCCn1c2c(c(=N)c3c1CCC3)CCC2 | active
85 | O=C(CCl)c1cc2c3c(c1)CC(=O)N3CCC2 | active
86 | CC1(C)N=C(N)N=C(N)N1c1ccc(OCCCOc2ccccc2)c(Cl)c1.CCS(=O)(=O)O | active
87 | O=c1oc2ccc(Br)cc2cc1S(=O)(=O)c1ccc(F)cc1 | active
88 | Cc1ccc(NC(=O)C2=C(c3ccccc3)S(=O)(=O)CCS2(=O)=O)cc1 | active

Row | SMILES | outcome
89 | CCOC(=O)CC1CCCCN1C(=O)c1cc(COc2cccc3cnccc23)on1 (stereo not drawn) | active
90 | COc1ccc(Cc2[nH]n3c(=O)c(Cl)c(C)nc3c2-c2ccccc2)cc1 | active
91 | N#C/C(=C\c1ccc(O)c([N+](=O)[O-])c1)c1nc2ccccc2s1 | active
92 | NC(=S)N/N=C\c1c(OCc2ccccc2Cl)ccc2ccccc12 | active
93 | O=C(Cc1ccc(Cl)cc1)c1c[nH]c(C(=O)NCc2cccnc2)c1 | active
94 | N=C1S/C(=C\c2ccco2)C(=O)N1c1nccs1 | active
95 | O=C(CN1C(=O)c2ccccc2S1(=O)=O)c1ccc2c(c1)OCCCO2 | active
96 | Cc1cccc(NC(=O)/C=C/c2ccc([N+](=O)[O-])s2)c1 | active
97 | COc1nc(Nc2nc3ccccc3c(=O)[nH]2)nc2ccc(C)cc12 | active
98 | CCCCOC(=O)c1[nH]c2c(c1C)C(=O)CC(c1cc(OC)c(OC)c(OC)c1)C2 (stereo not drawn) | active
99 | CC1=C(C(=O)OCc2ccc3c(c2)OCO3)C(c2ccc(Cl)cc2)NC(=O)N1 (stereo not drawn) | active
100 | COC(=O)c1ccc2c(c1)C(C)(C)C(/C=C/c1ccc(O)cc1)=[N+]2C.[I-] | active
101 | Cc1nc2ccccc2c(C)c1C(=O)c1ccc(F)cc1.Cl | active
102 | O=c1cc(C(F)(F)F)[nH]c2ccc(C(F)(F)F)cc12 | active
103 | C/C(=N\NC(=O)C(C)Oc1ccc([N+](=O)[O-])cc1)c1ccccn1 (stereo not drawn) | active
104 | Cc1cccnc1Nc1nc(-c2ccccn2)cs1 | active
105 | Br.CCCCCCCCn1ccc(=N)cc1 | active
106 | O=[N+]([O-])c1ccc(NC(=S)NCc2ccc(F)cc2)cc1 | active
107 | Cc1cccc(Cc2cnc(N3C(=N)SC(C)C3=O)s2)c1 (stereo not drawn) | active
108 | Cc1cccc(N(Cc2cc(=O)[nH]c3ccccc23)C(=O)CCl)c1 | active
